The labels stand for the following.
B1: GBRAP_11_2689 (protein)
chain: KKEKLEEGAKLAEKGAELVERLLREGVDNEELLAELEKTLEELLKLAKKHASPASQKLTEDIKETWKRLLADPENAEEYARELLAGLRVLAGQYLLEIEE
B2: GBRAP_137_3670 (protein)
chain: MIRVEVELENGLAFARITVEGSPEELERAAEIAEDIAGEIPDLAVSVKLTEEGRLEIDVFGTPESVEAFLRRLAERLDRTVEVTTRDEETGEVRRRVIRP
B3: GBRAP_184_5066 (protein)
chain: SVAEETLEVRDLAEARAKLAALRAAVADHRGDLVVHLVLPEFDREIVALVLEGLAEIRAAGYARRVTVGLDADLTEEEADFAIELADAAGVNLTLALPEE
B4: GBRAP_95_7084 (protein)
chain: EEELEEAEALMATAVDLYDAGLEEQAARAIRDALDELEELGYKVADKELLERLLRHFVALALRHFDAEEVERALALAEASGAPAEIIAALRAALAALRAA
B5: GBRAP_79_6747 (protein)
chain: GVEEARRALVEALRVVLPDLTEEEAAEAVASDEALRAALLRAGISEEMAAELLEAIDAIPELAAERFRRTVERMEGLEPEDRRDVLEATIAAVIYEAEQR
B6: GBRAP_160_4279 (protein)
chain: SEKLLELAEELEEDREEILSLVDEISAEEVRTLAVTDLGSILLEAIDLELLSDEEEDELAKIIDDLDAELAAAADASPAERRAIITRHYDKAIELLRKAA
B7: GBRAP_52_6358 (protein)
chain: ALEEALALLREALAAVAAGDEEEARAILEELVATYSEETILAAFERLAEEVADKDVATAEALLETALLLADVMDEAGRDPAVADDIEAIAARTYMAVKAK
B8: GBRAP_48_5840 (protein)
chain: EEEKREKAIEEILKIIKETAELLEEAKEEGLSEAAFEAILIDAAEEIKEVLEKYLGLGEEFEKLPLEEQLAIVEELVKTYKEEGEEATRKKIKEFIEKLE
B9: GBRAP_186_5371 (protein)
chain: EEEAEKEIEEFIDEAAKKGYVISGVLEVKEFTEEAKKKIFDELEALAEFSAEFGYKGALIIKSTVSEEEFEELKKFVEEKRDELSKETGAEVEVKIVHVK
B10: GBRAP_78_6619 (protein)
chain: ETKEKIIELLDRARDRMREIARREPEVRDLANEAAVLVGTAILMVDTGEESKEEIIEELEEALKVAKELLERLEGRDEESVKLAKEAIEDLKKAIELVKK
B11: GBRAP_160_4698 (protein)
chain: TATAEKLKAFVKEEFEKAKEEIEGESREQRAVILAGTGGEILMELVEDPNATDELEDEVLAIFDDAVATLLANPNLTLEETKALIDEVEAKVLAAIDKHL
B12: GBRAP_166_4925 (protein)
chain: MIEEKVEEARKRLEEVIREGRADPSLTDGQITAAMAYEVAEMLKDIEDEEEKLAVVEEGLRLAKEEGLDPRRLATLTASLYGFSDEERERIDEITEKILA
B13: GBRAP_53_6398 (protein)
chain: AAAAIAAGLAELEALIAEVEADPTLDAADVAARAGALLKALAAAGAPEAELTALARRLAAAVAARGLGVEVSTALAATAAAAGREAVAAVFTEAAVEDLE
B14: GBRAP_128_3157 (protein)
chain: STEEVREETRRLLEEIRESDEEEAREIARELFALILTLSDEEAEAAVEVILELLPELSKEKLEILADVAREMRPEADPFKAELLAEVEVEALNEALELEE
B15: GBRAP_45_5811 (protein)
chain: SEELKETREKLEELLKKAKELAEKLKEEDPEKFTPLLELLEEAEKLLKEEPESLEAWERIEELLEEALKLALDSKKASAELLETLLEAANLALEAKELLE
B16: GBRAP_52_5842 (protein)
chain: MEEEARRLAEELVALAEAGREEELDALIEEIVETLSEEEVMLVLEELARLAAEADPETAEVIFDVADRLADAALAAGFDEMEMSLGLALVGAAVYKALQR
B17: GBRAP_184_5031 (protein)
chain: SVIERTIKADNLEELEAKLEKLKEEVKGSKADLIVTLDIKNPTEEMIKTALKRLGEMKKNGDVSSVTVGFARLLSEELIDVALKTADEEGVKVVLPISEE
B18: GBRAP_52_6157 (protein)
chain: MEARAEAYANALIAAVKAGDEAAIRALMEEIAATLSEEEIELMMAIVAEKVAGLTPEEQERAVEAALELEDILIAAGHDENIASYNTARVAGAAYDALQA
B19: GBRAP_52_6039 (protein)
chain: MEEEMRRKAEEIVELVKAGRRAEAEARIRELVATWSEEELELLGEELARLAREAEPEDLDAVMEAALMLADALEAAGYDPAFADDLLARVAAAAVENLQR

Whole data set: some 4,500 sequences, median “median log2 fold change of GCK-ALFA target abundance (FLAG IP / Myc IP barcode read proportion)” near 0.078, cut for the lowest 2% near -0.6. This is one part of a sample in which the lowest values are shown more often than they occur.

The target of this assay is GABARAP, O95166. The assay can be described thus: median log2 fold change of GCK-ALFA target abundance (FLAG IP / Myc IP barcode read proportion) (log2 ratio); each designed protein is fused to an ALFA-tag nanobody in HEK293 cells to bring the named protein to FLAG-tagged glucokinase (GCK); Myc marks an untargeted standard; higher = target protein stabilised (more abundant). The following applies: target protein: 3xFLAG-MCP-GCK-ALFA reporter; HEK293 landing pad (RPLP). In short, it runs like this: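 Binders fused to an ALFA nanobody were recombined as a library into HEK293 landing-pad cells, which were induced with 2 μg mL^−1 doxycycline and then transfected to express a FLAG-tagged target and a Myc-tagged standard. After 48 h, circular RNA barcodes recovered by anti-FLAG and anti-Myc immunoprecipitation of lysates were reverse transcribed, amplified and sequenced. Each binder's target abundance is the median log2 ratio of FLAG to Myc barcode read proportions, from barcodes present at ≥10^−7 in both replicates, binders carrying ≥3 barcodes per replicate, a 10^−6 pseudocount and pooled replicates.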
Chain of GABARAP, O95166 (O95166 whole entry, the tested form may be a part): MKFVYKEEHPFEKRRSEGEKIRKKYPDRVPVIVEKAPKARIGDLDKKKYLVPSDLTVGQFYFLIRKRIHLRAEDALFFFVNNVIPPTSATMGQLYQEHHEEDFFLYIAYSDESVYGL
In the case of B1, the “median log2 fold change” value stood at 0.195.
The result for B2 reads 0.0906; that for B3, 0.0273; that for B4, -0.692.
In the case of B5 it was 0.209.
As to B6, the “median log2 fold change” value was -0.493.
In the case of B7 it was -0.632; in that of B8, -0.364; in that of B9, 0.163.
In the case of B10 it was 0.338; in that of B11, -0.69; in that of B12, 0.302.
The result for B13 reads 0.254.
In the case of B14, the “median log2 fold change” value stood at 0.00897.
The result for B15 reads 0.129; that for B16, -0.837.
The result for B17 reads 0.0419.
In the case of B18 it was -0.262.
Consider B19, for which the “median log2 fold change” value was -0.911.

The values above are taken from the supplement of paper PMC12632987.
